The source of these data is PubChem BioAssay (NCI).

The panel holds about 83,000 compounds, 20% with a hit somewhere; the sample as a whole holds those more often.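 Percent growth is the endpoint: 0 to 100 indicates growth inhibition (40 means 60% inhibition), 0 means no net growth, and negative values indicate cell death.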 Unmarked numbers belong to inactive results. Calls of active or inactive are those of the source. The calls were made as follows: active = growth percent below 10; inactive = the rest.

Among the test systems are DU-145 prostate; K-562 leukemia; MALME-3M melanoma; MDA-MB-231 breast; RXF 393 renal; SF-268 CNS; SF-295 CNS; SF-539 CNS; UACC-257 melanoma; M14 melanoma.
Common to all, as to assay: NCI-60 one-dose screen, 48 h (100 = growth as untreated, 0 = no growth, -100 = all killed)
What all share (conditions): 10 µM unless noted

Take `O=C1Nc2ccc(Br)cc2/C1=N\N=C/c1cn(Cc2ccccc2)c2ccccc12`: the growth in the test on DU-145 prostate was 95.7%; in the test with K-562 leukemia, 67.4%; in the test on MALME-3M melanoma, 115%; in the test on MDA-MB-231 breast it was 93.3%; in the test on RXF 393 renal, 58.4%; with SF-268 CNS it was 95%. The growth was 95.9% in the test on SF-295 CNS, 99.4% in the test on SF-539 CNS, 109% with UACC-257 melanoma and 106% with M14 melanoma.

Take `COc1cccc(C(=O)OCCn2nc3c4c(cccc42)C(=O)c2ccccc2-3)c1O`: the growth in the test on DU-145 prostate was 54.7%; in the test on K-562 leukemia, 13.7%; in the test on MALME-3M melanoma it was 62.6%; in the test with MDA-MB-231 breast it was 62.2%; in the test on RXF 393 renal it was 53%; in the test with SF-268 CNS it was 55.8%. Moreover, the growth was 17.1% in the test on SF-295 CNS, 9.58% (active) with SF-539 CNS, 79.4% in the test on UACC-257 melanoma and 36.2% with M14 melanoma.

Regarding `COc1cc(C(=O)Nc2cc(O)c(C/C=C(\C)CCC=C(C)C)c(O)c2)cc2c1O[C@]1(C)CC[C@@H](O)C(C)(C)[C@H]1C2`, the growth with DU-145 prostate is 27%; in the test with K-562 leukemia, -31.5% (active); in the test on MALME-3M melanoma, -5.78% (active); with MDA-MB-231 breast, -36.5% (active); in the test on RXF 393 renal it was -40.3% (active); in the test on SF-268 CNS it was 24.8%. For the same compound, the growth was -36.2% (active) in the test with SF-295 CNS, -41.7% (active) in the test on SF-539 CNS, 24% with UACC-257 melanoma and -0.604% (active) in the test on M14 melanoma.

With `c1cc(CNC23CC4CC(CC(C4)C2)C3)cc(C[N+](Cc2cccc(CNC34CC5CC(CC(C5)C3)C4)c2)(Cc2cccc(CNC34CC5CC(CC(C5)C3)C4)c2)Cc2cccc(CNC34CC5CC(CC(C5)C3)C4)c2)c1` (stereo not given), the growth is -4.07% [42 µM] (active) with DU-145 prostate; 4.99% [42 µM] (active) in the test on K-562 leukemia; 6.44% [42 µM] (active) in the test on MALME-3M melanoma; 16.7% [42 µM] in the test with MDA-MB-231 breast; 4.56% [42 µM] (active) with RXF 393 renal; 26.9% [42 µM] in the test with SF-268 CNS. For the same compound, the growth is 54.4% [42 µM] in the test with SF-295 CNS, 16.9% [42 µM] in the test on SF-539 CNS, 41.5% [42 µM] in the test on UACC-257 melanoma and 24.3% [42 µM] in the test on M14 melanoma.

For the compound `COc1ccc(-c2nc(C#N)c(NCC(c3ccc(Cl)cc3)N3CCCCC3)o2)cc1` (stereo not given), the growth is 94% in the test with DU-145 prostate; 76.7% in the test with K-562 leukemia; 91.4% with MALME-3M melanoma; 102% in the test with MDA-MB-231 breast; 71.8% in the test on RXF 393 renal; 89.7% in the test on SF-268 CNS. Further, the growth was 96.1% in the test with SF-295 CNS, 101% in the test with SF-539 CNS, 109% in the test on UACC-257 melanoma and 92.7% in the test on M14 melanoma.

`C=C1C(=O)O[C@H]2[C@H]1CC/C(COC(=O)c1cccnc1)=C\CC[C@@]1(C)O[C@@H]21`: the growth with DU-145 prostate is 16.4%; in the test on K-562 leukemia, 16.4%; in the test on MALME-3M melanoma, 66.9%; in the test with MDA-MB-231 breast, 79.9%; in the test on RXF 393 renal, 46%; in the test with SF-268 CNS it was 90.7%. Further, the growth is 102% with SF-295 CNS, 60.2% in the test on SF-539 CNS, 57.8% with UACC-257 melanoma and 58.3% in the test with M14 melanoma.

`CC1(C)Cc2c(Br)c(Br)c(Br)c(OCC(O)CN3CCOCC3)c2O1` (stereo not given): the growth in the test with DU-145 prostate was 106%; in the test with K-562 leukemia, 44.1%; in the test with MALME-3M melanoma it was 35%; in the test on MDA-MB-231 breast, 83.2%; with RXF 393 renal it was 70.6%; in the test on SF-268 CNS, 105%. For the same compound, the growth with SF-295 CNS is 113%; in the test with SF-539 CNS it was 92.9%; in the test on UACC-257 melanoma it was 97.3%; with M14 melanoma it was 94.5%.

As to `O=CN1N=C(c2ccc(Cl)cc2)CC1c1cccc(Nc2ccnc3cc(C(F)(F)F)ccc23)c1` (stereo not given), the growth with DU-145 prostate is 70.1%; in the test with K-562 leukemia it was 24.9%; in the test on MALME-3M melanoma, 77.5%; in the test with MDA-MB-231 breast, 80.7%; with RXF 393 renal, 71.4%; with SF-268 CNS, 58.9%. The growth in the test with SF-295 CNS was 51.4%; in the test on SF-539 CNS, 78.7%; in the test on UACC-257 melanoma it was 52.1%; in the test with M14 melanoma it was 74%.

On to `Cc1c(Cl)cccc1NC(=O)c1sc2nc3c(cc2c1N)COCC3`, for which the growth with DU-145 prostate is 33%; in the test with K-562 leukemia, 13%; with MALME-3M melanoma it was 59.4%; in the test on MDA-MB-231 breast, 49%; with RXF 393 renal, 13.1%; in the test with SF-268 CNS it was 47.4%. Also, the growth with SF-295 CNS is 12.9%; with SF-539 CNS, 11.4%; in the test with UACC-257 melanoma it was 47.3%; in the test on M14 melanoma, 10.8%.

In the case of `C1=CC2=CC=C3C=CC=C4C(c5nc6c7ccccc7c7ccccc7c6[nH]5)=CC(=C1)C2C34` (stereo not given), the growth with DU-145 prostate was 105%; in the test with K-562 leukemia, 90.4%; with MALME-3M melanoma, 117%; with MDA-MB-231 breast, 76.8%; with RXF 393 renal, 99.8%; in the test with SF-268 CNS, 85.4%. The growth in the test on SF-295 CNS is 113%; in the test on SF-539 CNS, 101%; in the test on UACC-257 melanoma, 105%; with M14 melanoma, 99.3%.

In the case of `COc1ccc(OCC(=O)OC(C)C)cc1`, the growth with DU-145 prostate was 101%; in the test with K-562 leukemia it was 98.7%; in the test on MALME-3M melanoma, 91.1%; in the test with MDA-MB-231 breast, 98.1%; with RXF 393 renal, 80.5%; in the test on SF-268 CNS, 92.5%. In addition, the growth with SF-295 CNS was 96.6%; with SF-539 CNS, 98%; with UACC-257 melanoma, 97.7%; with M14 melanoma, 98.6%.

For the compound `O=S(=O)(O)c1ccc(N=NSc2ccc3ccccc3c2)cc1`, the growth in the test on DU-145 prostate was 103%; in the test with K-562 leukemia it was 118%; in the test on MALME-3M melanoma it was 92.3%; with MDA-MB-231 breast, 102%; in the test on RXF 393 renal it was 117%; in the test on SF-268 CNS, 98.8%. The growth was 97.4% in the test with SF-295 CNS, 100% in the test with SF-539 CNS, 113% with UACC-257 melanoma and 92.9% in the test on M14 melanoma.

For `O=C1CCC23OC(c4ccccc4N12)C(O)C(O)C3O` (stereo not given), the growth in the test on DU-145 prostate was 107%; in the test on K-562 leukemia it was 90.4%; in the test on MALME-3M melanoma, 91.6%; with MDA-MB-231 breast, 103%; with RXF 393 renal it was 113%; in the test on SF-268 CNS, 96.6%. For the same compound, the growth was 110% in the test with SF-295 CNS, 101% in the test on SF-539 CNS, 102% in the test on UACC-257 melanoma and 100% with M14 melanoma.
